# Assay outcomes as filed in PubChem.
# tim23-1 inh: tim23-1 yeast growth inhibition; S. cerevisiae tim23-1 growth, BacTiter-Glo luminescence, 24 h; hit rate 1.3% among 330,000; AID 463212; inhibition, % at 20 µM;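 active means growth inhibition of the mutant yeast at or above 50%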;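 further: temperature-sensitive mutant grown at 25 °C; plate controls were DMSO-treated mutant yeast for no effect and medium wells lacking yeast for full effect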
# NALP3 yeast inh: blocks the NALP3 inflammasome reconstituted in yeast; Yeast reconstituted NLRP3/ASC/caspase-1, beta-gal luminescence, 24 h; inhibition, % at 10 µM; hit rate 0.39% among 330,000;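 active means inhibition of 50% or more; inactive means inhibition below 50%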;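 further: plate controls were induced DMSO wells for no effect and uninduced yeast grown without galactose for full effect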
# tim10-1 inh: tim10-1 yeast growth inhibition; S. cerevisiae tim10-1 ts strain growth, BacTiter-Glo, 24 h; inhibition, % at 20 µM; hit rate 2.2% among 330,000; AID 463190;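 active means inhibition of at least 40%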;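 further: mutant grown at 25 °C; 0% = DMSO wells with yeast and 100% = wells holding no yeast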
# TIM10 inh: TIM10 yeast growth inhibition | inhibition, % at 10 µM | AID 463195 | hit rate 1.4% among 330,000 | S. cerevisiae TIM10 strain growth, BacTiter-Glo luminescence, 24 h;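 active means inhibition of 40% or more at the single tested concentration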;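 further: wild-type TIM10 isogenic control strain grown at permissive 25 °C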
# SKKanGAS inh: inhibitors of SKKanGAS S. pyogenes growth in kanamycin (SK-promoter or general growth effect); AID 1662; hit rate 1.3% among 300,000; inhibition, % at 7.5 µM; BacTiter-Glo, 6 h;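 active means mean replicate score, as percent of positive control median, at least 50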;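 further: strain carries kanamycin resistance gene driven by streptokinase promoter and grows in 40 µg/ml kanamycin; loss of luminescence reflects streptokinase promoter inhibition or plain growth inhibition; 0% = median of DMSO wells and 100% = positive control at its reference dose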
# TIM10 conf: confirmation of TIM10 yeast growth inhibitors | shares compounds with TIM10 inh | S. cerevisiae tim10 strain growth, BacTiter-Glo luminescence, 24 h | inhibition, % at 10 µM | hit rate 63% among 4,600 | AID 463215;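 active means inhibition of yeast growth at or above a set limit in either of two replicates at 10 µM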;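 further: this counterscreen used the strain with wild-type TIM10; 0% = yeast with DMSO and 100% = medium wells lacking yeast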
# * = called active by the depositor; u = inconclusive; x = no result given. Most compounds without a hit are left out; they make up all but 4.6% or so of the library.
SMILES,tim23-1 inh,NALP3 yeast inh,tim10-1 inh,TIM10 inh,SKKanGAS inh,TIM10 conf
COCCn1c(N)c(N(Cc2ccccc2)C(=O)c2cc(=O)[nH]c3ccccc23)c(=O)[nH]c1=O,-7.1,9.9,-9.4,41.5*,x,-18.3
CCCC(NC(=O)C(C)N1CCN(S(=O)(=O)c2ccccc2)CC1)c1ccccc1 (centres undefined),16.2,13.7,9.1,10.3,x,x
Cc1ccc2nc(-c3ccncc3)c(NC3CCCCC3)n2c1,41.1,18.3,21.7,42.5*,-12.3,42.5*
Cc1[nH]n(-c2ccccc2)c(=O)c1C(=O)c1ccccc1,-1.4,6.0,5.3,-3.2,-5.4,x
CCOc1ccccc1C(=O)Nc1cccc2cccnc12,44.1,29.7,33.8,-1.2,6.3,x
COc1nc(OC)nc(Oc2ccc(Cl)cc2[N+](=O)[O-])n1,31.6,-32.2,25.3,11.0,-1.3,x
COCCCNC(=O)C[C@H]1C[C@H](C(=O)N2CCCCC2)[C@@]2(CCc3ccccc3)c3[nH]c4cc(CCC(=O)N(C)C)ccc4c3CCN2C1=O,29.5,x,21.4,-11.6,x,x
CCCNC(=O)c1onc(CS(=O)(=O)c2cc(C)cc(C)c2)c1C(=O)NCCC,28.1,-0.6,6.3,9.6,x,x
Cn1cc(/C=C(\NC(=O)c2ccccc2Cl)C(=O)NCCCn2ccnc2)c2ccccc21,-4.1,8.0,-13.0,-5.2,-1.9,x
O=c1c2ccccc2sn1-c1ccc(S(=O)(=O)N2CCCCC2)cc1,1.0,17.7,19.5,22.3,-3.0,x
O=C(NC(=S)NCCC1=CCCCC1)c1cccnc1,42.8,-37.5,39.2,54.1*,0.9,48.3*
COc1ccc(-n2nc(C(=O)NCC(=O)Nc3cccc(Cl)c3)c3ccccc3c2=O)cc1,-15.6,1.2,-21.2,-1.6,11.2,x
O=C1CCN(CCCc2ccccc2)CCN1[C@H](CO)Cc1ccccc1,4.3,2.3,-8.1,-2.2,1.3,x
O=C(COc1ccccc1)Nc1ccc(S(=O)(=O)N2CCCCCC2)cc1,35.3,1.1,37.7,71.1*,11.0,59.7*
Cc1c(O)ccc2c3c(c(=O)oc12)CCCC3,31.4,19.1,29.5,41.1*,x,31.4*
O=C(Nc1nc(-c2cccnc2)cs1)c1ccccc1[N+](=O)[O-],-28.4,3.6,-1.6,-32.8,4.6,x
CCc1ccccc1NC(=S)NCCSc1ccc(Cl)cc1,17.5,24.9,35.4,54.7*,50.3*,40.1*
COc1ccc(-c2cc3ccccc3oc2=O)cc1NC(=O)c1ccc(Br)o1,-25.3,-6.9,-19.5,-2.5,4.8,x
CC1=NOC2(C1)N(C)c1ccccc1C2(C)C (centres undefined),13.8,4.3,11.9,-8.2,-7.1,x
Nc1nc2ccccc2n1/N=C/c1ccc(Br)cc1,36.0,18.2,19.1,43.7*,10.3,29.9
CCCCc1ccc(-n2c(Cc3cccs3)n[nH]c2=S)cc1,46.6,18.6,37.1,51.9*,0.1,36.0*
CC(C)Cn1cc(C(=O)N2CCN(c3ccccn3)CC2)c2c3ccccc3n(C)c2c1=O,25.1,5.1,33.0,44.5*,7.2,24.6
COc1ccc(C2=NN(C(=O)CCC(=O)O)C(c3ccc(Br)cc3)C2)cc1 (centres undefined),-1.4,9.6,-12.6,44.1*,23.1,7.0
CCOC(=O)OC(C)OC(=O)[C@@H]1N2C(=O)[C@@H](NC(=O)[C@H](N)c3ccccc3)[C@H]2SC1(C)C (some centres undefined),-8.5,10.9,8.5,7.0,x,x
O=C(COc1ccccc1)OCc1csc(Nc2ccccc2)n1,29.3,-8.8,16.1,14.8,-5.5,x
SMILES,tim23-1 inh,NALP3 yeast inh,tim10-1 inh,TIM10 inh,SKKanGAS inh,TIM10 conf
COc1ccc(C(=O)Nc2c3c(nn2-c2ccc(Cl)cc2)CS(=O)(=O)C3)cc1,9.1,17.5,5.1,5.9,-3.7,x
CC1CCC2(CC1)NC(=O)N(CC(=O)NCCc1ccc(F)cc1)C2=O (centres undefined),-1.7,12.7,-11.5,68.3*,x,-9.2
Cc1sc2ncnc(Sc3nnnn3-c3ccc(Cl)cc3)c2c1C,1.1,16.5,26.8,13.5,u,x
COc1ccc(CC(=O)NCc2nc(-c3ccccc3)no2)cc1,16.7,14.2,12.3,-3.7,-5.5,x
Cc1ccc(NC(=O)CN2C(=O)c3ccccc3C2=O)c(C)c1,-13.2,20.3,-25.2,96.9*,-3.6,0.7
O=C(Oc1ccc2c3c(c(=O)oc2c1)CCCC3)c1ccco1,49.6,17.6,29.5,43.6*,5.8,45.1*
CCc1cc(-c2n[nH]c(=S)n2C(C)c2ccccc2)cs1 (centres undefined),39.6,0.2,26.0,41.4*,-6.8,19.5
CCc1n[nH]c(=S)n1/N=C/c1cc(Br)c(OC)cc1OC,27.7,12.4,31.7,53.3*,1.2,-15.3
Clc1ccc(Cl)c(-c2nn3c(COc4ccccc4)nnc3s2)c1,5.9,-13.8,35.7,1.8,2.5,x
COc1cccc(NC(=O)C2CCCO2)c1 (centres undefined),10.3,10.3,-2.0,-0.5,-1.6,x
Cc1csc(NC(=O)c2oc3ccccc3c2C)n1,20.9,13.2,-19.4,-5.5,-4.9,x
COc1cccc(NC(=O)N2CCN(c3nc(-c4cccc(OC)c4)cs3)CC2)c1,32.3,23.6,7.8,23.7,33.9,x
Cc1ccc(Cn2c(=O)c3ccccc3n3c(CCC(=O)NCCN4CCOCC4)nnc23)cc1,-7.3,14.9,6.2,96.3*,-0.1,-7.3
COC(=O)CN1C(=O)N/C(=C/c2ccc(OC)cc2)C1=O,3.2,-9.5,3.7,0.1,-6.3,x
COc1ccccc1N1CCN(C(=O)c2ccc3nc(-c4ccco4)c(-c4ccco4)nc3c2)CC1,20.2,21.2,25.8,41.4*,25.5,14.9
O=[N+]([O-])c1ccc(Sc2nc3ccccc3o2)c([N+](=O)[O-])c1,-183.4,41.7,19.4,47.0*,8.5,68.1*
c1ccc(/N=C2\N=C(Nc3ccccn3)c3ccccc32)nc1,47.8,20.7,33.4,45.8*,60.4*,29.2
COc1cccc(-c2csc(N3CCN(C(=O)NC45CC6CC(CC(C6)C4)C5)CC3)n2)c1,23.7,14.7,33.6,41.8*,32.5,24.7
COc1ccc(CCN(C)C(=S)NC(=O)c2ccc(F)cc2Cl)cc1OC,33.6,16.0,30.9,45.2*,-3.5,20.4
O=C(Nc1nc(-c2cccs2)cs1)c1cccc(S(=O)(=O)N2CCCCC2)c1,30.7,11.9,27.6,41.5*,27.9,30.8*
CCN(CC)Cc1ccc(NC(=O)c2sc3cc(Cl)ccc3c2Cl)cc1,18.6,27.9,17.7,44.0*,3.6,39.8*
Cc1ccc(N2CC(C(=O)OCC(=O)Nc3ccccc3C)CC2=O)cc1 (centres undefined),11.7,0.6,2.2,6.3,x,x
COc1ccccc1N(CC(=O)Nc1cc(C)on1)S(=O)(=O)c1cccc(C(F)(F)F)c1,21.1,-0.8,14.2,0.2,x,x
